Only some compounds are listed: those with a hit (about 19% of all), similar ones and a draw of the others.
HT1080 IDH1KD tx = HT-1080 IDH1 knockdown cell toxicity (counter line) | HT-1080 IDH1 knockdown viability, ATP luminescence, 48 h | Potency, µM (doses to about 46.1 µM), most hits filed as cytotoxic | 2% of 360,000 active
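IDH1KD HT-1080 cells, 750/well, RPMI + 5% FBS; compound pinned after 2 h settling; 48 h, 37 °C; CellTiter-Glo luminescence; % activity normalised to DMSO and no-cell wells; curves fitted, classed by r2 and efficacy.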
DT40 TDP1 CPT = growth inhibition of DT40 Tdp1-/-;hTDP1 cells with camptothecin (screen for TDP1 inhibitors) | chicken DT40 Tdp1-/-;hTDP1 cells + 20 nM CPT, ATP luminescence, 48 h | Potency, µM (titrated, usually from 46.2 µM), usual class: inhibitors | 12% of 420,000 active | AID 686979; note: nearly all actives have a fitted effect of over 55% in size
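Chicken DT40 Tdp1-/- cells stably complemented with human TDP1 were seeded at 400 cells/well in medium containing 20 nM camptothecin, exposed to pin-transferred compounds, and grown at 37 °C for at least 48 hr. Viability was read as ATP luminescence.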
DT40 TDP1 no CPT = qHTS for Inhibitors of human tyrosyl-DNA phosphodiesterase 1 (TDP1): qHTS in cells in absence of CPT; 15% of 420,000 active; Potency, µM (series often up to 46.2 µM), actives largely listed as inhibitors; DT40 Tdp1-/- hTDP1 cells, no CPT, ATP luminescence, 48 h; AID 686978, 2013; note: nearly all actives have a fitted effect of over 55% in size
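DT40 Tdp1-/-;hTDP1 cells, no CPT (DMSO vehicle only), 400 cells/well; compounds pin-transferred; ≥48 hr, 37 °C; CellTiter-Glo 30 min RT dark, luminescence read.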
IL1B secr inh = inflammasome signaling inhibition, IL-1 beta readout; THP-1 LPS/ATP IL-1B secretion, AlphaLISA, 16 h; hits give low values; activity change, % at 57.5 µM; 4.7% of 360,000 active; in the data active = activity change below about -50%; inconclusive = mostly about -30% to -49%
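Secreted IL-1B measured by AlphaLISA bead assay after 16 h compound exposure of THP-1 cells; compounds (final up to 57.5 uM) added 1 h before LPS (250 ng/mL) and ATP (1.25 mM) stimulation; lower signal means less secretion.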
HT1080NT lethal = kills 2HG-producing HT-1080-NT fibrosarcoma cells. HT-1080-NT fibrosarcoma viability, CellTiter-Glo ATP luminescence, 48 h. 1.6% of 360,000 active. Potency, µM (top dose mostly 46.1 µM), hits mostly cytotoxic. AID 686970;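 note: NT is the 2HG producing partner of a matched IDH1 knockdown line; nearly all actives have a fitted effect of over 55% in size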
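Compounds were tested in concentration-response format on HT-1080-NT cells for 48 hours at 37 degrees C. Cell viability came from CellTiter-Glo luminescence; curves were classified by r2, response magnitude and activity.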
uPA generation = inhibitors of cell surface uPA generation | cell surface uPA generation assay, qHTS | Potency, µM (highest dose often 38.3 µM), most hits filed as inhibitors | 0.31% of 330,000 active | AID 540303; active = well fitted inhibition curve with a large enough effect; inconclusive = small, poorly fitted or top-dose-only effect; inactive = no such curve, though single readings can be large or run the other way; tested in mouse RAW 264.7 cells; note: nearly all actives have a fitted effect of over 55% in size
Each line names hits and unclear results; the compound was inactive in the other large screens. Unless noted, calls come from the whole dose curve; as a rule, active = well fitted curve in the direction sought with a large enough effect; inconclusive = small, poorly fitted or top-dose-only effect, or another doubt; inactive = no such curve, though single readings can be large; an effect the other way counts as inactive or inconclusive.

COc1ccc(C(=O)Nc2ccc(CN3CCOCC3)cc2)cc1Br	IL1B secr inh inconclusive, uPA generation inconclusive
CCCCc1ccc(NC(=O)C(C)CC)cc1 (configuration not stated)	IL1B secr inh inconclusive
CCc1ccc2c(CC(=O)NNC(=O)c3ccncc3)coc2c1	none
Cc1nn2c(NCc3ccccn3)c3c(nc2c1-c1ccccc1)CCC3	DT40 TDP1 CPT 2.59µM, DT40 TDP1 no CPT 4.61µM (no result: IL1B secr inh)
Cc1ccccc1C1C(C#N)=C2N=C(N)c3c(sc4c3CCCCC4)N2C2=C1C(=O)CC(C)(C)C2 (configuration not stated)	DT40 TDP1 CPT 18.4µM, DT40 TDP1 no CPT inconclusive
CC(=O)NCCc1nc2cc(NC(=O)COc3ccc(C)cc3)ccc2n1C	none
COc1ccc(CN2C(=O)C(CC(=O)NCC3CCCCC3)CC(C(=O)N3CCOCC3)=C2C)cc1 (configuration not stated)	none (no result: uPA generation)
Cc1ccc(C)c(Cn2c(=O)cc(C)c3c(C)nn(-c4cccc(F)c4)c32)c1	none (no result: HT1080 IDH1KD tx, IL1B secr inh, HT1080NT lethal, uPA generation)
CCCCOc1ccc(C(=O)CCN2CCCCC2)cc1	HT1080 IDH1KD tx 18.4µM, DT40 TDP1 CPT 8.2µM, DT40 TDP1 no CPT 6.51µM, HT1080NT lethal inconclusive, uPA generation inconclusive
COc1ccc(-n2c(SCC(=O)Nc3cc(C)on3)nc3c(c2=O)SC(C)C3)cc1 (configuration not stated)	DT40 TDP1 no CPT inconclusive (no result: uPA generation)
CCN(CC)C(=O)C1=C(C)N(Cc2ccc(OC)cc2)C(=O)C(CC(=O)NC2CCCCC2)C1 (configuration not stated)	none (no result: uPA generation)
Cc1cc(C)cc(NC(=O)/C=C/c2ccc([N+](=O)[O-])s2)c1	HT1080 IDH1KD tx inconclusive, DT40 TDP1 CPT inconclusive, DT40 TDP1 no CPT 1.2µM, IL1B secr inh -102, HT1080NT lethal inconclusive
Nc1nc(SCC(=O)Nc2cc(Cl)c(Cl)cc2Cl)n[nH]1	DT40 TDP1 no CPT inconclusive, IL1B secr inh -52
CCc1nc2ccc(C(=O)NCCN3CCNC3=O)cn2c1N(C)Cc1ccc(OC)cc1	DT40 TDP1 CPT inconclusive, DT40 TDP1 no CPT inconclusive (no result: uPA generation)
CC1(C)CC(=O)N(c2cc(Cl)cc(Cl)c2)C(=O)C1	none
COc1ccc(C(=O)Nc2nnc(-c3cccs3)s2)cc1	HT1080 IDH1KD tx inconclusive, DT40 TDP1 CPT 10.3µM, DT40 TDP1 no CPT 11.6µM
O=C1CC(C(=O)O)C(c2ccccc2)c2ccccc21 (configuration not stated)	none
Cc1nn(CC(O)COc2ccc3c(c2)CCC3)c(C)c1C (configuration not stated)	DT40 TDP1 CPT inconclusive, DT40 TDP1 no CPT 21µM
O=C(CSc1ncnc2ccccc12)Nc1cccc(S(=O)(=O)N2CCCC2)c1	DT40 TDP1 CPT inconclusive, DT40 TDP1 no CPT inconclusive
CCCS(=O)(=O)NC(=O)C1(C)CCCN(C(=O)c2cc(OC)c(OC)c(OC)c2)C1 (configuration not stated)	none (no result: uPA generation)
CC(C)NC(=O)C1(C)CCN1C(=O)c1cccc(F)c1 (configuration not stated)	none (no result: uPA generation)
CCOc1cccc2cc(C(=O)NCc3ccc(C)cc3)c(=N)oc12	DT40 TDP1 CPT inconclusive, DT40 TDP1 no CPT 4.1µM, IL1B secr inh inconclusive
Brc1cccc(-c2nc3ccc(Br)cn3c2Cc2ccccc2)c1	DT40 TDP1 CPT inconclusive, DT40 TDP1 no CPT inconclusive (no result: uPA generation)
COc1ccc(CNC(=O)c2ccc3c(c2)nc2n3CCC(C)C2)c(OC)c1 (configuration not stated)	DT40 TDP1 no CPT inconclusive (no result: HT1080 IDH1KD tx, IL1B secr inh, HT1080NT lethal, uPA generation)
CCOc1ccc(/C=C/c2nc(C#N)c(N3CCN(c4ccc(OC)cc4)CC3)o2)cc1	none (no result: HT1080 IDH1KD tx, IL1B secr inh, HT1080NT lethal, uPA generation)
O=C(CCl)N(c1ccc(Cl)cc1)c1c[nH]c2ccccc12	HT1080 IDH1KD tx 4.6µM, DT40 TDP1 CPT 1.8µM, DT40 TDP1 no CPT 1.8µM, IL1B secr inh -109, HT1080NT lethal 7.3µM
O=C(NCCCc1nc2ccccc2n1Cc1ccc(Cl)cc1)c1ccco1	DT40 TDP1 CPT inconclusive, DT40 TDP1 no CPT 16µM (no result: HT1080 IDH1KD tx, IL1B secr inh, HT1080NT lethal, uPA generation)
Cc1ccc(S(=O)(=O)N2C3CC(c4ccccc4)N(S(=O)(=O)c4cccc(Cl)c4)CC3C(=O)C[C@H]2c2ccccc2)cc1 (some centres not stated)	none (no result: uPA generation)
CCOC(=O)C1=CCN(S(=O)(=O)c2ccc(C)cc2)C1c1cccc(Cl)c1 (configuration not stated)	HT1080 IDH1KD tx inconclusive, DT40 TDP1 CPT inconclusive, DT40 TDP1 no CPT 23µM (no result: uPA generation)
O=C(NCCSCc1ccccc1)c1cc(S(=O)(=O)N2CCOCC2)ccc1F	DT40 TDP1 CPT 12µM, DT40 TDP1 no CPT inconclusive
CCN1CCN(c2nc(-c3ccccn3)nc3ccccc23)CC1	HT1080 IDH1KD tx 10µM, DT40 TDP1 CPT inconclusive, DT40 TDP1 no CPT 21µM, HT1080NT lethal 8.9µM (no result: uPA generation)
COc1ccc(NC(=O)Nc2cnccn2)c(OC)c1	none
COc1ccc(-c2ccc(/C=C(\NC(=O)c3ccccc3)C(=O)N3CCOCC3)o2)cc1	DT40 TDP1 CPT 15µM, DT40 TDP1 no CPT 21µM, IL1B secr inh -57
CCOC(=O)Cn1c(CN2CCN(C(c3ccccc3)c3ccccc3)CC2)nc2c1c(=O)n(C)c(=O)n2C	DT40 TDP1 CPT inconclusive, DT40 TDP1 no CPT 23µM
COc1cccc(/C=C2/SC(=S)N(CC(=O)Nc3nccs3)C2=O)c1	none (no result: HT1080 IDH1KD tx, IL1B secr inh, HT1080NT lethal, uPA generation)
COc1ccc(CN(C)C(=O)/C=C/c2ccc(S(=O)(=O)N3CCOCC3)cc2)cc1F	DT40 TDP1 CPT 16µM, DT40 TDP1 no CPT 21µM
N#CCC(=N)N1CCN(c2ccc(F)cc2)CC1	none
Cc1cc(C(=O)NCc2cc(C)n(C)n2)sc1-c1ccccc1	DT40 TDP1 CPT 13µM, DT40 TDP1 no CPT 21µM
Cc1ccc(S(=O)(=O)Nc2cc(C(C(=O)OC(C)C)C(=O)C(F)(F)F)c(O)c3ccccc23)c(C)c1 (configuration not stated)	HT1080 IDH1KD tx inconclusive, DT40 TDP1 CPT inconclusive, DT40 TDP1 no CPT inconclusive, HT1080NT lethal inconclusive
Cc1ccc(C(=O)OCC(=O)c2ccc(Br)cc2)cc1S(=O)(=O)N1CCOCC1	none
Fc1ccccc1CNC(=S)Nc1cccc(C(F)(F)F)c1	DT40 TDP1 CPT inconclusive, DT40 TDP1 no CPT 23µM, IL1B secr inh -98
CN(c1ccccc1)S(=O)(=O)c1ccc(Cl)c(C(=O)OCC(=O)c2c(N)n(C)c(=O)n(C)c2=O)c1	DT40 TDP1 CPT 23µM, DT40 TDP1 no CPT inconclusive
